Shown are actives, neighbours in structure and some others; about 10% of the full set was active somewhere.
HP1b chromo inh: inhibitors of HP1-beta chromodomain binding to methylated histone tails | P83916 | AlphaScreen HP1-beta / biotin-H3K9me3 peptide binding | Potency, µM (top dose mostly 114 µM), inactives show at the highest dose activity change, negative = inhibition, usual class: inhibitors | 390,000 compounds, 0.56% hits | AID 540317; note: potency is the fitted concentration of half-maximal effect; nearly all actives have a fitted effect of over 70% in size
Target sequence (P83916 whole entry, looked up): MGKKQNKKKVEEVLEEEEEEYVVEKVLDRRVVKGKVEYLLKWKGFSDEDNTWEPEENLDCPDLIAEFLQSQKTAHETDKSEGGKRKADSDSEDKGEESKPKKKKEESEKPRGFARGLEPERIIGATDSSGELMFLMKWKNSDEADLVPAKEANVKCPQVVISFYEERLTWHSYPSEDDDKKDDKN
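AlphaScreen: HP1-beta (50 nM) preformed 30 min with biotin-H3(1-18)K9me3 peptide (50 nM) in PBS pH 7.4, 0.01% Tween-20. Compound added for 30 min at RT, then streptavidin donor/nickel chelate acceptor beads (10 ug/mL) for 30 min.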
JMJD2A Tudor inh: blocks the human JMJD2A Tudor domain; AID 504339; Potency, µM (doses to about 114 µM), for the others: at the top dose activity change, negative = inhibition, usual class: inhibitors; O75164; 390,000 compounds, 4.4% hits; AlphaScreen JMJD2A-Tudor / H3K4me3 peptide binding; note: potency is the fitted concentration of half-maximal effect; % is set by controls: 0 for no effect and ±100 for the full control effect; nearly all actives have a fitted effect of over 50% in size
G9a inh: inhibitors of human histone lysine methyltransferase G9a; Potency, µM (series often up to 102 µM), inactives show at the highest dose activity, negative = inhibition, most hits filed as inhibitors; AID 504332; 350,000 compounds, 8.8% hits; G9a H3K9 monomethylation, AlphaScreen, 2 h; note: potency is the fitted concentration of half-maximal effect; % is set by controls: 0 for no effect and ±100 for the full control effect; nearly all actives have a fitted effect of over 75% in size
Target sequence (Q96KQ7 913-1193 limits assumed): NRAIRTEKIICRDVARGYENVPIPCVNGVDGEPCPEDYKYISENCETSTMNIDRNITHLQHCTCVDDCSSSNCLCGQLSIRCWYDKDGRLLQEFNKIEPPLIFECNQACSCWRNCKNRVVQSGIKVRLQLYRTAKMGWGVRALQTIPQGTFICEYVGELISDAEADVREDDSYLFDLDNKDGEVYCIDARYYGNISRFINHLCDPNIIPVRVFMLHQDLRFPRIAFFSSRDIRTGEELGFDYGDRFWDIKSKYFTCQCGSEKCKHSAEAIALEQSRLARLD
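G9a (20 nM) preincubated 15 min RT with compounds, then 500 nM biotinylated H3K9 peptide and 20 uM SAM added; 2 h RT reaction. Monomethyl-H3K9 product detected by AlphaScreen with anti-H3K9me1 antibody, streptavidin donor and anti-rabbit IgG acceptor beads.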
CtBP-E1A blk: inhibitors of CtBP/E1A interaction; AlphaScreen GST-E1A/His-CtBP binding, 1536-well; active compounds read low; activity change, % (test concentration not listed); 340,000 compounds, 0.49% hits; AID 651724; in the data active = activity change below about -65%; inconclusive = mostly about -30% to -63%; note: % is set by controls: 0 for no effect and ±100 for the full control effect
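AlphaScreen with 125 nM GST-E1A and 125 nM His-CtBP (5X stocks) in Tris pH 8.0, 300 mM NaCl, BSA, Tween 20, TCEP. Compounds preincubated 2 h at 37 deg C, then glutathione donor/nickel acceptor beads added for 1 h at 37 deg C in dark.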
BAZ2B inh: inhibitors of human BAZ2B bromodomain | Q9UIF8 | AlphaScreen BAZ2B-H3K14Ac peptide displacement | Potency, µM (series often up to 114 µM), for inactives: at the top dose activity change, negative = inhibition, hits mostly inhibitors | 360,000 compounds, 4.4% hits; note: potency is the fitted concentration of half-maximal effect; % is set by controls: 0 for no effect and ±100 for the full control effect; nearly all actives have a fitted effect of over 60% in size
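AlphaScreen displacement: compounds (up to 110uM) incubated 30 min at room temperature with a preformed 50 nM BAZ2B/50 nM biotinylated H3K14Ac peptide complex in PBS pH 7.4 with Tween-20. Donor and acceptor beads at 10 ug/mL final added, 20 min light-protected before reading.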
Six1-Eya2 inh: inhibitors of human Six1/Eya2 interaction | activity change, % (no concentration beside the values) | AlphaScreen GST-Six1/His-Eya2 binding, biochemical; active compounds read low | Q15475+O00167 | 360,000 compounds, 0.56% hits | AID 651725; in the data active = activity change below about -65%; inconclusive = mostly about -30% to -63%; note: % is set by controls: 0 for no effect and ±100 for the full control effect
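GST-Six1 + His-Eya2 (5X stock: 250/500 nM); Tris pH 8.0, 300 mM NaCl, 0.05% BSA, 0.02% Tween 20; GSH donor/Ni acceptor beads; 1 h 37 °C dark; AlphaScreen readout.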
Active calls of the source: *; ? = inconclusive; . = no result shown; ! = a repeat was not active; [ ] = dose if it differs, or a comment. Unless noted, calls come from the whole dose curve; as a rule, active = well fitted inhibition curve with a large enough effect; inconclusive = small, poorly fitted or top-dose-only effect; inactive = no such curve, though single readings can be large or run the other way.

SMILES	HP1b chromo inh	JMJD2A Tudor inh	G9a inh	CtBP-E1A blk	BAZ2B inh	Six1-Eya2 inh
COc1ccc(-n2nc3c(c2NC(=O)C(=O)NCc2ccccc2)CSC3)cc1	30%	-8%	31%[59 µM]	.	1%	.
CC(C)NC[C@H](O)c1ccc(O)c(O)c1	12%	-15%	8.9µM*!	6	12%	4
CCCN(C(=O)c1c(C)oc2ncnc(N3CCOCC3)c12)c1ccc(Cl)c(Cl)c1	24%	2%	3%[59 µM]	.	3%	.
Cc1ccc(-n2nc3c(=O)n(C(C)C(=O)NCc4ccc(OC(C)C)cc4)nc(C)c3c2C)cc1 (centres undefined)	21%	-13%	-9%[59 µM]	.	?	.
COCCNc1ncnc2ccc(-c3ccccc3C)cc12	.	.	6%[0.501 µM]	.	.	.
Nc1cc(=O)[nH]c(SCC(=O)N2N=C(c3ccc(Cl)cc3)CC2c2ccco2)n1 (centres undefined)	-2%	-17%	?	-5	?	-10
Cc1ccc(-c2csc3n[nH]c(=S)n23)cc1	?	1.1µM*	1.4µM*	0	28µM*	5
CCn1c(C)c(C(C)=O)c(N2CCN(c3ccc(OC)cc3)CC2)nc1=S	-4%	-31%	35µM*	-14	?	0
Cc1ccnc(NC(=O)c2ccccc2[N+](=O)[O-])c1	?	-17%	10µM*	0	10%	-1
CC(NCCCOc1cccc2ccccc12)c1ccccc1 (centres undefined)	?	22µM*	11µM*	.	?	-4
COc1cccc(C=NCCCN=Cc2cccc(OC)c2O)c1O	16%	-15%	-33%	0	-22%	6
C=CCn1c(SCc2n[nH]c(=S)n2-c2ccccc2)nnc1-c1ccccc1	37%	11µM*	11µM*	.	-13%	9
CCN(CC(=O)Nc1cc(Cl)ccc1C)C(=O)c1nc2nc(C)cc(C)n2n1	64%	-11%	?	3	9%	6
CN1C(=O)CC(C(=O)Nc2ccc(C(=O)O)cc2)SC1=Nc1ccc(Cl)cc1 (centres undefined)	24%	-12%	1%[59 µM]	.	0%	.
Cc1cncn1CCc1nc2c3ccccc3nc(SCC(=O)Nc3cccc(Cl)c3)n2n1	30%	?	14µM*	-3	11µM*!	?
CN(C)c1ccc(NC(=O)/C=C/c2ccccc2Cl)cc1	-20%	-28%	1.1µM*	-22	-7%	-25
Cn1c(=O)c2c(nc(SCc3cccnc3)n2Cc2ccccc2)n(C)c1=O	22%	35µM*	?	-8	-8%	-8
Clc1ccccc1CN1CCN(/N=C/c2ccncc2)CC1	-6%	?	45µM*	-10	45µM*	-8
Cc1sc2c(c1C)C(=O)NC(c1ccccc1F)N2 (centres undefined)	?	?	10µM*	19	-27%	4
COc1ccc(N2CCN(c3ccc(-c4nc(-c5cccc(C)c5)no4)cc3[N+](=O)[O-])CC2)cc1	50%	-14%	-27%[59 µM]	.	-11%	.
O=C(/C=C/c1ccco1)N1CCN(S(=O)(=O)/C=C/c2ccccc2)CC1	0%	-13%	50µM*	-1	?	-8
CC(=O)Nc1ccc(S(=O)(=O)N2CCN(C(=O)N3CCCCC3)CC2)cc1	46%	-14%	-1%[0.501 µM]	8	9%	16
NC(=O)CCCSc1nc2ccccc2[nH]1	40%	2%	5%	13	1%	6
COc1ccc(C(C)=O)c(Oc2ccc(S(=O)(=O)N3CCOCC3)cn2)c1	25%	-5%	5%[2.33 µM]	-13	-3%	6
COc1ccccc1-c1cc(-c2ccccc2)nc(SC(C(N)=O)c2ccccc2)c1C#N (centres undefined)	38%	-13%	-29%[59 µM]	1	79µM*	4
